The values that follow come from patent US20220289795, “EFFICIENT METHOD FOR PREPARING PPR PROTEIN AND USE OF THE SAME” (EditForce, Inc., published 2022).

In the assay the target is T1, v3.1_PPR13 (Artificial Sequence).
T1 chain: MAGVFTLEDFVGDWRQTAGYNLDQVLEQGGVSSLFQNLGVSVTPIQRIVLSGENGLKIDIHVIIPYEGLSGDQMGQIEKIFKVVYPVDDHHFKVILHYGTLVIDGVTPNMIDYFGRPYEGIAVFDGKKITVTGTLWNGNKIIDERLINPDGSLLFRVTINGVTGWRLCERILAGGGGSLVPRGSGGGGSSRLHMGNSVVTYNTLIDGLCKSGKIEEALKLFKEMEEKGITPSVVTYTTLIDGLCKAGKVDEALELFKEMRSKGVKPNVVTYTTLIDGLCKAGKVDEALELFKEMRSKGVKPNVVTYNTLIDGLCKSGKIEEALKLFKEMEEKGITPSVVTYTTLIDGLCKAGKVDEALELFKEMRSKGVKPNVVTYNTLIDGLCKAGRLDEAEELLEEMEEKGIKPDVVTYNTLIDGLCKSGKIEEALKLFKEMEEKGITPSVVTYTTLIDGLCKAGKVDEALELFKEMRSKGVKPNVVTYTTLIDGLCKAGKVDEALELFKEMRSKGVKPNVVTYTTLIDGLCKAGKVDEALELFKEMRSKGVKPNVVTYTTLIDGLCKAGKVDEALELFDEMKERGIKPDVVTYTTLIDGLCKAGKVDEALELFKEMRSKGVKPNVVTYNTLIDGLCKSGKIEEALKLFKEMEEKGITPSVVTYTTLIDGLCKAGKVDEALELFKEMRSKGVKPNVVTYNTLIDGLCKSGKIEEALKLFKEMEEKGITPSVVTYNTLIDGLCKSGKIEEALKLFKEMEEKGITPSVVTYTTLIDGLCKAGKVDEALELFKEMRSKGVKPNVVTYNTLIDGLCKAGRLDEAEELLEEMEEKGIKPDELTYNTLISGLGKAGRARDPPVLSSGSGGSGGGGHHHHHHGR
Briefly: RPB-ELISA. As to conditions: tags: N-terminal luciferase, C-terminal 6xHis; label: 5'-biotin; ssRNA. How it is done: RNA probes consisting of a designed 30-base sequence containing 18 bases of the target sequence and modified by biotinylation at the 5′ end (RNA_1, RNA_2, RNA_3, RNA_4, and RNA_5, SEQ ID NOS: 61 to 65) were synthesized (Grainer). To a streptavidin-coated plate (Thermo fisher), the 5′-end biotinylated RNA probes were added, reaction was allowed at room temperature for 30 minutes, and the plate was washed with a lysis buffer (20 mM Tris-HCl, pH 7.6, 150 mM NaCl, 5 mM MgCl₂, 0.5% NP-40, 1 mM DTT, 0.1% BSA). For background measurement, wells to which RNA was not added, but 100 μL of the lysis buffer, 1 μL of 100 mM DTT, and 1 μL of 40 unit/4 RNase inhibitor (Takara, 2313A) were added were also prepared. Then, 200 μL of a blocking buffer (20 mM Tris-HCl, pH 7.6, 150 mM NaCl, 5 mM MgCl₂, 0.5% NP-40, 1 mM DTT, 1% BSA) was added, and the plate surface was blocked at room temperature for 30 minutes. Then, 100 μL of E. coli lysate containing luciferase-fused PPR protein having a luminescence level of 1.5×10⁸ LU/μL was added to each well, and the binding reaction was allowed at room temperature for 30 minutes. The well was washed 5 times with 200 μL of a washing buffer (20 mM Tris-HCl, pH 7.6, 150 mM NaCl, 5 mM MgCl₂, 0.5% NP-40, 1 mM DTT). […] The background (luminescence signal value obtained with adding the PPR protein and without adding RNA) was subtracted from the luminescences of the samples to which a solution containing each RNA and PPR protein was added, and the obtained values were used as the binding powers between the PPR protein and RNA.
By using the V3.1 motif, PPR proteins for the same 23 kinds of target sequences were similarly prepared (SEQ ID NOS: 411 to 433 for the nucleotide sequences, and SEQ ID NOS: 434 to 456 for the amino acid sequences), and bindings of all the combinations were analyzed by using RPB-ELISA. The experimental method was the same as that used in Example 3.
In general terms: An ELISA detects its analyte on a solid surface through an enzyme-linked reagent.
For GGUUAGAGAUACAGUGUG, the binding signal came out at 20.6 log2 luminescence.
